Experimental data from PubChem BioAssay AID1347383 (Zoeller Lab, School of Medicine, Boston University, 2020).
Active and inactive are the calls of the source.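 The calls were made as follows: active = cell survival after UV exposure 2 SD above solvent-only control wells at 10 µM, confirmed on one or two repeats; inactive = the rest.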

Assay: protection of CHO cells from pyrene-fatty acid UV killing, primary screen, phospholipid biosynthesis inhibitor project, ZR-82 cells, Analyticon library, screen 2 (AID 1347383);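 also: survival reflects blocked phospholipid synthesis cutting uptake of the phototoxic fatty acid; compound and fatty acid exposure 3 h then viability read next day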
Details: ZR-82 CHO cells, CellTiter Blue, at 10 µM, peroxisome-deficient CHO-K1 variant, with DGAT-1, DGAT-2 and ACAT inhibitors

| Structure (SMILES) | outcome |
| --- | --- |
| CCC1C(=O)O[C@]23C=C[C@@H]4C(C(=O)O)=CO[C@H](OC12)[C@@H]43 (some centres undefined) | inactive |
| CC(=O)Oc1ccc2c(C)cc(=O)oc2c1 | inactive |
| Cc1cc2c(CO)cc(O)cc2o1 | inactive |
| O=C(O)CC(O)(Cc1ccc(O)cc1)C(=O)O (centres undefined) | inactive |
| COC(=O)/C=C/C1(O)C=CC(=O)C=C1 | inactive |
| CC(=O)O[C@@H]1CC[C@@]2(C)C(CC[C@]3(C)C2C(=O)C=C2[C@@H]4[C@@H](C)[C@H](C)CC[C@]4(C)CC[C@]23C)[C@@]1(C)C(=O)O (some centres undefined) | inactive |
| C[C@H](O)c1nc2ccccc2c(=O)[nH]1 | inactive |
| C/C=C/C1C=CC(O)C(O)C1C(O)C(C)=O (centres undefined) | inactive |
| CC1CC(=O)C2CC12C(C)(O)CO (centres undefined) | inactive |
| CCC(C)C(=O)OC1CCC=C2C=CC(C)C(CCC(O)CC(O)CC(=O)OC)C21 (centres undefined) | inactive |
| O=C(O)C(O)Cc1c[nH]c2ccccc12 (centres undefined) | inactive |
| C/C(=C\C(=O)C[C@]12C(=O)O[C@]3(C)CC[C@H]1C[C@H]23)C(N)=O | inactive |
| COc1ccc(OC2OC(COC3OCC(O)C(O)C3O)C(O)C(O)C2O)cc1OC (centres undefined) | inactive |
| O=C1CC(c2ccc(O)cc2)Oc2ccccc21 (centres undefined) | inactive |
| CC1CCC2(C(=O)O)CCC3(C)C(C=CC4C5(C)CC(O)C(O)C6(C)COC(CC43C)C65)C2C1(C)O (centres undefined) | inactive |
| CCC(C)C(=O)OC1CC(C)C=C2C=CC(C)C(CCC(O)CC(O)CC(=O)O)C21 (centres undefined) | inactive |
| O=C1CC(c2ccc(O)cc2)Oc2cc(O)cc(O)c21 (centres undefined) | inactive |
| N#CC(OC(=O)c1ccccc1)c1ccccc1 (centres undefined) | inactive |
| COc1cc(O)cc2c1C(=O)CC(c1ccccc1)O2 (centres undefined) | inactive |
| O=C(CCc1ccc(O)c(O)c1)CCC(O)Cc1ccc(O)c(O)c1 (centres undefined) | inactive |
| CCC(O)/C=C1\OC(=O)C2=C1CCC=C2 (centres undefined) | inactive |
| COc1cc(/C=C/c2ccc(O)cc2)cc(OC)c1 | inactive |
| COc1cc2c(c3c1C(=O)C[C@@H](C)O3)CCO2 | inactive |
| CCCCCCCCCCCCC(O)/C=C/CCC(=O)O (centres undefined) | inactive |
| C=C[C@@]12COC(=O)C(=C)[C@@H]1[C@@H](O)[C@H](C(=C)C(=O)OC)[C@@H](O)C2 | inactive |

| Structure (SMILES) | outcome |
| --- | --- |
| C/C1=C\CCC2=CC(OC2=O)C(C)(C)/C=C\C1=O (centres undefined) | inactive |
| O=C1CCC(=O)NCCCCCN(O)C(=O)CCC(=O)NCCCCCN(O)C(=O)CCC(=O)NCCCCCN1 | inactive |
| COC(=O)c1ccccc1O[C@@H]1O[C@H](CO)[C@@H](O)[C@H](O)[C@H]1O[C@@H]1O[C@@H](C)[C@H](O)[C@@H](O)[C@H]1O | inactive |
| CCCO[C@@H]1O[C@H](CO)[C@@H](O)[C@H](O)[C@H]1O[C@@H]1OC[C@@H](O)[C@H](O)[C@H]1O | inactive |
| CCCCCCCCC(=O)/C=C/C=C/C(=O)CCCC(=O)O | inactive |
| Cn1c2c(c(=O)c3cc(O)ccc31)CC(C(C)(C)O)O2 (centres undefined) | inactive |
| CC1=C[C@H]2[C@@H](CC1=O)[C@H](C)C[C@H](O)[C@H]2C(C)C | inactive |
| CC1(C)CC2C3OC(O)C4(O)OC(C)(CC34)C2C1 (centres undefined) | inactive |
| CC(C)=CCCC1(C)C=Cc2c(c(C)cc3c2[nH]c2ccccc23)O1 (centres undefined) | inactive |
| C/C=C/c1cc(O)c(C(=O)C(=O)CC)c(=O)o1 | inactive |
| CC(=O)c1c(O)cc(O)c(C/C=C(\C)CCC=C(C)C)c1O | inactive |
| C/C=C(/COC(=O)/C(C)=C/C)C(=O)OC/C=C/c1ccc(OC)cc1 | inactive |
| O=C1c2c(O)cc(O)cc2OC(c2cc(O)c(O)c(O)c2)C1O (centres undefined) | inactive |
| COc1ccc(-c2coc3cc(O)cc(O)c3c2=O)cc1 | inactive |
| CCC/C=C\C/C=C\CCCC/C=C\Cc1cc(O)cc(O)c1 | inactive |
| CC(C)=CCC/C(C)=C/CC(O)/C(C)=C/Cc1cc(C(=O)O)ccc1O (centres undefined) | inactive |
| C/C=C/CCC1Cc2cc(O)c(CCCC)c(O)c2C(=O)O1 (centres undefined) | inactive |
| CCCCc1c(CC=C(C)C)[nH]c(=O)c(C)c1O | inactive |
| C=CC(C)(C)c1cc(/C=C/C(=O)c2ccc(OC)cc2)c(O)cc1O | inactive |
| C[C@]12CC[C@@H]3c4ccc(O)cc4CC[C@H]3[C@@H]1CCC2=O | inactive |
| O=C(NC(CO)Cc1ccccc1)c1ccccc1 (centres undefined) | inactive |
| C=CC(C)(O)CC[C@@]1(C)[C@H](C)CC[C@]2(C)[C@@H]1C[C@@H](O)[C@@H](O)[C@]2(C)O (some centres undefined) | inactive |
| COc1c(OC)c2occc2c2oc(=O)ccc12 | inactive |
| C/C=C(/C)C(=O)O[C@@H]1C[C@@H](OC(=O)CC(C)C)C2(C)C3C(=O)C=C(C)C2C3C1(C)C (some centres undefined) | inactive |
